Most compounds without a hit are left out; they make up all but 1.2% or so of the library.
RGS7-Gao – regulators of human RGS7-Galphao interaction. P09471. Multiplexed bead flow cytometry, RGS7-Galphao binding; actives lie on both sides. binding response (% of control), % at 10 µM. 220,000 compounds, 0.35% hits. AID 1439; in the data active means binding response below about 49% or above about 150%; inconclusive means no clear call, values can overlap the other calls; inactive means in between;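 further: fluorescent Galphao held in activated GDP-AlF4 state binding bead-coupled RGS7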
Target sequence (P09471 whole entry, looked up): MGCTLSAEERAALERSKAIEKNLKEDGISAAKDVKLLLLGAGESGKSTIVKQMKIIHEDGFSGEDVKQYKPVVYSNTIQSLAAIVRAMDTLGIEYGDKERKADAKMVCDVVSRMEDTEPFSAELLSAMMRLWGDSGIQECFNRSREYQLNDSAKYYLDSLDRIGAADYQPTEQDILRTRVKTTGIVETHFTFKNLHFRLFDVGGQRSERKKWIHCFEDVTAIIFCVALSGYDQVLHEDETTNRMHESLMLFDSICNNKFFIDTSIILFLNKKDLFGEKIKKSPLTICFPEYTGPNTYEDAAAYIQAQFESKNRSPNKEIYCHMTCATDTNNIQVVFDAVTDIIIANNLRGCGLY
Avidin fluor – avidin bead compound fluorescence profile. fluorescence (KMESF) at 10 µM. Avidin beads, compound fluorescence 488/530 nm, flow cytometry; hits give high values. 220,000 compounds, 0.38% hits; in the data active means fluorescence above about 47
RGS8-Gao – regulators of human RGS8-Galphao interaction; P09471; multiplexed bead flow cytometry, RGS8-Galphao binding; actives lie on both sides; response (percent of control binding), % at 10 µM; 220,000 compounds, 0.34% hits; AID 1423; in the data active means response below about 60% or above about 140%; inactive means in between;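 further: Galphao activated as the GDP aluminium fluoride complex binding bead-coupled RGS8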
RGS16-Gao – modulates binding between human RGS16 and Galphao; O15492+P09471; bead-based flow cytometry RGS16-Galphao binding, fluorescence; actives lie on both sides; binding response (% of control), % at 10 µM; 220,000 compounds, 0.38% hits; call rule not given here;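 further: Galphao activated by GDP with aluminum fluoride before binding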
Target sequence (O15492 whole entry, looked up): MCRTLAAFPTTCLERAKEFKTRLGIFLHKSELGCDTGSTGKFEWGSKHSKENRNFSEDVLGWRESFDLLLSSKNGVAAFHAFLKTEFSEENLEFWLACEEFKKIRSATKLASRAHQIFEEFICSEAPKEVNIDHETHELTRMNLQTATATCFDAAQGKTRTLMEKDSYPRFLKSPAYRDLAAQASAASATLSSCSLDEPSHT
Target sequence (P09471 whole entry, looked up): as the sequence (P09471 whole entry, looked up) above
RGS4-Gao reg – modulates binding of RGS4 to human Galphao; P09471; Multiplexed bead flow cytometry; actives lie on both sides; binding response (% of control), % at 10 µM; 220,000 compounds, 0.33% hits; in the data active means binding response below about 49% or above about 150%; inactive means in between;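 further: fluorescent Galphao activated with aluminum fluoride binding bead-coupled RGS4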
GSH fluor – compound fluoresces at 488/530 nm on GSH beads | fluorescence (KMESF) at 10 µM | GSH beads flow cytometry, compound fluorescence 488/530 nm; hits give high values | 190,000 compounds, 0.25% hits | AID 1776; in the data active means fluorescence above about 89;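 further: glutathione beads carrying GST-tagged Bcl family fusion proteins plus one bare bead set; values are compound well signal with DMSO vehicle wells as background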
An asterisk follows results filed as active; ? = inconclusive; . = no result shown; [ ] = another dose, or the depositor's remark.

SMILES	RGS7-Gao	Avidin fluor	RGS8-Gao	RGS16-Gao	RGS4-Gao reg	GSH fluor
CC(=O)c1sc(C(=O)O)c(-c2ccco2)c1-c1ccco1	?	3	100.0	104.4	98.7	.
O=C1c2ccccc2C(=O)N1CCCCN(C(=O)c1ccc([N+](=O)[O-])cc1)c1ccc(Cl)cc1	94.0	11	97.8	91.9	92.7	25
CN(C)CCC(O)(c1ccccc1)c1ccccc1	107.2	13	114.9	141.2	104.8	13
CC(C)CCNC1=NCCCCC1	104.1	11	99.7	101.4	104.1	12
COc1ccc(CNC(=O)C2CC(c3ccccc3[N+](=O)[O-])=NO2)cc1 (stereo unspecified)	99.8	32	102.8	99.3	99.1	13
COc1ccc(C)cc1NC(=O)Nc1ccccc1	103.7	13	100.8	97.7	104.3	57
Cc1ccc(S(=O)(=O)NC(=O)NCc2ccccn2)cc1	98.8	8	102.5	102.8	103.9	256*
COc1cccc(-n2c(SCC#N)nnc2-c2cnccn2)c1	112.5	6	100.7	95.2	112.2	247*
O=C(c1cnn2c(C(F)(F)F)cc(-c3cccs3)nc12)N1CCN(C(c2ccccc2)c2ccccc2)CC1	96.5	5	103.4	107.6	96.6	126*
COc1ccc(/C(N)=N/OC(=O)c2ccc3c(c2)OCO3)cc1	132.8	48*	102.7	105.1	110.6	10
Nc1ccccc1Nc1cc(-c2ccccc2)[nH]n1	?	9	98.3	100.0	100.0	14
CC(=O)c1c(C)[nH]c(C(=O)CSc2nnc(-c3ccco3)o2)c1C	?	8	99.9	99.8	99.6	11
O=C(COC(=O)c1ccc2c(c1)OCO2)NCc1ccc2c(c1)OCO2	112.5	7	103.2	125.8	124.0	14
Cc1c(N=Cc2c(O)n(Cc3ccco3)c(=O)c3ccccc23)c(=O)n(-c2ccccc2)n1C	99.8	4	101.0	101.8	98.7	136*
COc1ccc(C(=O)OCCN2CCOCC2)cc1	114.1	5	105.5	104.9	111.8	96*
Cc1ccc(C)c(C(=O)COc2ccc(C)nc2[N+](=O)[O-])c1	102.2	6	95.3	90.9	93.8	256*
COc1ccccc1CN(Cc1nc2ccccc2c(=O)[nH]1)C(=O)Nc1ccccc1	104.2	38	102.8	103.9	105.5	21
O=S1(=O)N=C(N=Nc2c(O)[nH]c3ccccc23)c2ccccc21	11.8*	2	16.9*	4.8*	12.5*	9
COc1ccc(NC(=O)CCC(=O)OC(C(=O)c2ccccc2)c2ccccc2)cc1 (stereo unspecified)	106.3	55*	101.3	100.7	100.0	27
CCCn1cnc2c(=S)nc(N)[nH]c21	?	3	99.0	101.2	100.5	.
COCCCn1c(SCC(=O)Nc2ccc(C(C)=O)cc2)nc2ccccc2c1=O	98.8	7	100.1	92.0	94.4	259*
Cc1ccc(NS(=O)(=O)c2ccc(C(=O)N3CCCN(C)CC3)cc2)cc1	98.6	21	96.9	101.6	99.5	12
COc1ccc(N=C2S/C(=C\c3ccc(N4CCOCC4)o3)C(=O)N2CCc2c[nH]c3ccccc23)cc1	95.5	23	90.9	97.4	99.1	113*
Cc1cccn2c(=O)c(C=O)c(NCc3ccccc3)nc12	?	6	104.0	102.5	102.3	.
CCCC(=O)Nc1ccc(C(=O)NCc2ccccc2Cl)cc1	95.1	4	100.0	86.6	99.5	137*
SMILES	RGS7-Gao	Avidin fluor	RGS8-Gao	RGS16-Gao	RGS4-Gao reg	GSH fluor
CCCCN=Cc1c(C)[nH]n(-c2ccccc2)c1=S	110.2	11	101.7	105.2	104.5	14
Cc1nc2ccccc2c(=O)n1/N=C/c1ccccc1	99.2	9	100.7	93.8	99.4	37
CCOC(=O)C1=C(C)OC(N)=C(C(=O)OCC)C1c1ccncc1 (stereo unspecified)	106.2	10	101.5	111.0	99.9	244*
O=C(Nc1ccc2c(c1)OCO2)N1CCN(c2ncc(C(F)(F)F)cc2Cl)CC1	105.0	8	103.7	100.2	103.3	257*
Nc1[nH]nc2c1NN(c1ccc(Cl)cc1Cl)N2	95.8	3	99.4	101.5	97.2	9
CSc1ccc(CN2CCN(C(=O)c3ccc([N+](=O)[O-])cc3)CC2)cc1	95.7	10	100.1	100.8	98.5	11
CCOc1ccccc1/C=C(/C#N)C(N)=O	?	4	99.9	100.3	98.6	.
CCOC(=O)C1C(c2cccs2)NC(=O)N(C)C1(O)C(F)(F)F (stereo unspecified)	106.9	59*	97.7	94.1	100.5	10
CCN(CC)C(=O)C(=O)N/N=C/c1ccc(F)cc1	100.9	10	100.2	102.6	101.6	10
Cc1ccc(NC(=O)Nc2cnccn2)cc1Cl	104.8	17	104.4	99.6	101.8	12
CC(C)(O)C#Cc1ccc(CN2CCN(CCc3ccccc3)C(CCO)C2)s1 (stereo unspecified)	100.1	12	102.0	102.1	102.6	14
Cc1ccc2nc3c(cc2c1)c(NC(=O)c1ccccn1)nn3CC(C)C	111.5	62*	106.3	111.3	105.6	25
CC(C)C(=O)Nc1nc2c(c(=O)[nH]1)CCCC2	102.9	29	104.5	100.9	102.7	7
CCOc1cccc(/C(O)=C2/C(=O)C(=O)N(Cc3cccnc3)C2c2ccco2)c1 (stereo unspecified)	120.9	58*	99.8	99.6	103.2	7
O=C(COC(=O)c1ccncc1)NCCCc1ccccc1	151.7*[activator]	11	139.4	147.9	153.5*[activator]	14
OC1CCCN(Cc2ccc3ccc4cccc5ccc2c3c45)C1 (stereo unspecified)	134.7	142*	100.2	103.9	110.8	24
CCCSC1=N/C(=C\c2ccc3c(c2)OCO3)C(=O)S1	109.6	60*	103.1	103.5	100.6	52
CC(C)N(Cc1ccccc1)C(=O)Cn1c(=O)cnc2ccccc21	?	49*	97.3	95.2	113.9	.
O=C(NCc1ccccc1)c1cccc(F)c1F	100.1	22	104.8	106.6	102.9	9
CCOC(=O)c1c(/N=C/C2=C(O)CC(C)(C)CC2=O)sc(C(C)=O)c1C	?	8	99.5	101.8	99.6	14
CCOc1c(O)ccc(C2NC(=O)NC(C)=C2C(=O)OC)c1[N+](=O)[O-] (stereo unspecified)	103.8	20	99.8	99.3	100.0	11
CC(C)NC(=O)COC(=O)c1ccc(Oc2ccccc2)cc1	104.4	9	108.5	109.1	104.1	265*
O=C(CSc1ncn[nH]1)N1CCOCC1	101.0	12	101.4	104.3	102.2	15
Cc1ccc(Cl)cc1N1CCN(C(=O)Cc2ccc(-n3c(=O)[nH]c4ccsc4c3=O)cc2)CC1	95.1	13	99.6	103.2	98.2	4
